Structures are written as SMILES. Activity calls are given as the source filed them.

The test system of assay [1] is Human papillomavirus type 1a protein E7 (residues 44-93). Put plainly: small molecules binding HPV E7 44-93 – biochemical, small-molecule microarray, residues 44-93, 635 nm fluorescence, primary screen (AID 1108).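 Also: E7 fragment applied at 1 µg/mL in TBST for 1 h at 4 C; score combines spot fluorescence with its signal to noise ratio.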 The conditions noted are these: fluorescence 635 nm, higher = more signal.
A short description of assay [2]: hepatitis C replication reporter changes, two-sided – Huh7 cells, luciferase reporter, HCV replication inhibitor project, primary screen (AID 1109).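 Also: huh7 hepatoma cells harbouring a luciferase neomycin HCV replicon reporter; luciferase luminescence as measure of HCV replicon replication; test concentration not given here.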 The conditions noted are these: Huh7 HCV replicon luciferase reporter, 48 h; higher = more signal. For orientation: Reporter assays use an easily measured gene product as a stand-in for the process of interest.
The target of assay [3] is Left-right determination factor 2 (Homo sapiens) (UniProt O00292). The assay can be described thus: small molecules binding LEFTY2 protein – biochemical, small-molecule microarray, 635 nm fluorescence scan, primary screen (AID 1110). The settings on record: higher = more signal.
The target of assay [4] is Calmodulin-1 (Homo sapiens) (UniProt P0DP23). The assay can be described thus: small molecules binding calmodulin-1 with EGTA – biochemical, small-molecule microarray, Cy5-labelled CALM1, profiling panel (AID 1111).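 Also: labelled calmodulin applied in Tris saline Tween buffer holding calcium plus EGTA and DTT.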 The settings on record: Cy5-CALM1 binding fluorescence, higher = more signal.
Assay [5] has the same target. Put plainly: small molecules binding Ca-loaded calmodulin-1 – biochemical, small-molecule microarray, Cy5-labelled CALM1, plus calcium, artefact control for SMM control-protein annotation, profiling panel (AID 1112).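 Also: score merges spot fluorescence with signal to noise from triplicate slides.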 The conditions noted are these: Cy5-CALM1 binding fluorescence, higher = more signal.
Assay [6] can be described thus: probe aWnt5a binding to arrayed compounds – biochemical, biotinylated probe, 635/667 nm fluorescence, primary screen (AID 1113).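 Also: score merges 667 nm fluorescence intensity with signal-to-noise per printed feature.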 The conditions noted are these: small-molecule microarray, higher = more signal.
Assay [7] can be described thus: probe aShh binding to arrayed compounds – biochemical, biotinylated probe, 635/667 nm fluorescence, primary screen (AID 1114).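 Also: probe is biotin-labelled aShh protein from a stem cell growth factor screen; measures binding of labelled protein to compounds printed on the slide; score merges feature fluorescence at 667 nm with signal-to-noise.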 The settings on record: small-molecule microarray, higher = more signal.
A short description of assay [8]: probe aNog binding to arrayed compounds – biochemical, biotinylated probe, 635/667 nm fluorescence, primary screen (AID 1115).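 Also: probe is biotinylated aNog protein used at 0.15 µg/mL for 1 h at 4 C; z-score combines 667 nm fluorescence of each spot with its signal to noise.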 The settings on record: small-molecule microarray, higher = more signal.
Assay [9] addresses Torsin-1A-interacting protein 1 (Homo sapiens) (UniProt Q5JTV8). The assay can be described thus: compound microarray binding of lysate hLAP1 – cell lysate, small-molecule microarray, COS7 lysate, 635/667 nm fluorescence, primary screen (AID 1116). The conditions noted are these: 635 nm fluorescence, higher = more signal.
For assay [10], the target named is Alpha-bungarotoxin (Bungarus multicinctus) (UniProt P60615). Put plainly: compounds binding labelled alpha-BTX control protein – biochemical, small-molecule microarray, Alexa647 label, 635/667 nm fluorescence, artefact control for SMM control protein annotation, profiling panel (AID 1117). The settings on record: alpha-BTX-A647 binding fluorescence, higher = more signal.

The next assay deals with Albumin (Bos taurus) (UniProt P02769). Put plainly: compounds binding labelled BSA control protein – biochemical, small-molecule microarray, Alexa647 label, 635/667 nm fluorescence, artefact control for SMM control protein annotation, profiling panel (AID 1118).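 Also: score merges 667 nm emission intensity and signal-to-noise per printed compound spot.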 The settings on record: BSA-A647 binding, fluorescence 635 nm, higher = more signal.
Assay [11] can be described thus: probe aXIP binding to arrayed compounds – biochemical, NeuroSMM set, 635/667 nm fluorescence, primary screen (AID 1119).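 Also: probe is the protein aXip251-270 applied at 1 µg/mL to compound-printed slides; binding of probe to printed compounds measured as 667 nm fluorescence plus signal to noise.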 The settings on record: small-molecule microarray, higher = more signal, called active from +8 up or from −8 down.
The nature of assay [12]: probe aNOTCH3 binding on compound microarray – biochemical, small-molecule microarray, 635/667 nm fluorescence, primary screen (AID 1120).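 Also: probe is a biotin-tagged antibody raised against NOTCH3 rather than NOTCH3 protein; score merges spot fluorescence near 667 nm with spot signal to noise.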 The settings on record: higher = more signal.
A short description of assay [13]: probe aNOTCH2 binding on compound microarray – biochemical, small-molecule microarray, 635/667 nm fluorescence, primary screen (AID 1121).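 Also: score merges feature fluorescence read at 667 nm with its signal to noise.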 The settings on record: higher = more signal.
The target in assay [14] is Carbonic anhydrase 2 (Homo sapiens) (UniProt P00918). Put plainly: compounds binding carbonic anhydrase 2 – biochemical, small-molecule microarray, Alexa647-labelled CAII, profiling panel (AID 1122). The settings on record: CAII-A647 binding fluorescence, higher = more signal.
Assay [15] can be described thus: COS7 lysate on small-molecule microarray, probe aHis, 635 nm (AID 1123).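 Also: z-score combines 667nm fluorescence intensity with signal-to-noise per printed compound spot.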 The conditions noted are these: COS7 cell lysate, fluorescence, higher = more signal.
Assay [16] can be described thus: probe aLAP1 signal on lysate-treated microarray – cell lysate, small-molecule microarray, COS7 lysate, primary screen (AID 1124).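 Also: lysate comes from COS7 cells expressing LAP1 and is applied at 0.3 µg/mL; score merges spot fluorescence near 667 nm with signal-to-noise over triplicate slides.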 The settings on record: probe aLAP1, fluorescence, higher = more signal.
The subject of the next assay is Sam68 (KHDRBS1). The assay can be described thus: compounds binding KHDRBS1 protein – biochemical, small-molecule microarray, 635 nm fluorescence, primary screen (AID 1125).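 Also: score merges 667 nm channel intensity with signal to noise over triplicate slides.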 The settings on record: higher = more signal.
Assay [17] has as its system Chordin-like protein 2 (CHRDL2). Put plainly: compounds binding chordin-like 2 – biochemical, small-molecule microarray, 635 nm fluorescence, primary screen (AID 1126).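 Also: printed compound slides probed with Chrdl2 protein at 4 µg/mL for 1 h at 4 C; score merges 667 nm emission intensity with signal to noise over three replicate slides.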 The settings on record: fluorescence 635 nm, higher = more signal.
Assay [18] addresses Concanavalin-A (Canavalia ensiformis) (UniProt P02866). The assay can be described thus: compounds binding concanavalin A lectin – biochemical, small-molecule microarray, Alexa647 label, 635 nm, artefact control for SMM control protein annotation, primary screen (AID 1127).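 Also: z combines 667 nm emission intensity with signal-to-noise across three replicate slides.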 The conditions noted are these: ConA-A647 binding fluorescence, higher = more signal.

Concanavalin-A (Canavalia ensiformis), sequence (P02866 whole entry, looked up): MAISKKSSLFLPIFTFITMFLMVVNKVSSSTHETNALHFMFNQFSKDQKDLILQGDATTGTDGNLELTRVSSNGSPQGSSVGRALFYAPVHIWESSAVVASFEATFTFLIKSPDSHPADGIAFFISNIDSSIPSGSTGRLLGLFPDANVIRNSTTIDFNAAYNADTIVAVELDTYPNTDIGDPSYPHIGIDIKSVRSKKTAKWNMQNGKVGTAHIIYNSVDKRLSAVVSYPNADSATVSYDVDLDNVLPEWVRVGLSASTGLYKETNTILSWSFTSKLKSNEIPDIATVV
Left-right determination factor 2 (Homo sapiens), sequence (O00292 whole entry, looked up): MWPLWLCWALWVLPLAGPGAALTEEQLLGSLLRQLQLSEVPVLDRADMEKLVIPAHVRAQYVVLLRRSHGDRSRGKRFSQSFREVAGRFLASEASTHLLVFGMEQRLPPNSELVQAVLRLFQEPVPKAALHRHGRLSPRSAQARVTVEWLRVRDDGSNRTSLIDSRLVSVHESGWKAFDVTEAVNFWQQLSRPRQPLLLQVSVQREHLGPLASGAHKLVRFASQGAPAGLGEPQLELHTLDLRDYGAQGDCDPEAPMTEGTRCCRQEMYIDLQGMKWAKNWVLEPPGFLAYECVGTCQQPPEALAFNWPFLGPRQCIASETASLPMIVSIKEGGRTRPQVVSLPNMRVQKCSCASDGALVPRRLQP
Torsin-1A-interacting protein 1 (Homo sapiens), sequence (Q5JTV8 whole entry, looked up): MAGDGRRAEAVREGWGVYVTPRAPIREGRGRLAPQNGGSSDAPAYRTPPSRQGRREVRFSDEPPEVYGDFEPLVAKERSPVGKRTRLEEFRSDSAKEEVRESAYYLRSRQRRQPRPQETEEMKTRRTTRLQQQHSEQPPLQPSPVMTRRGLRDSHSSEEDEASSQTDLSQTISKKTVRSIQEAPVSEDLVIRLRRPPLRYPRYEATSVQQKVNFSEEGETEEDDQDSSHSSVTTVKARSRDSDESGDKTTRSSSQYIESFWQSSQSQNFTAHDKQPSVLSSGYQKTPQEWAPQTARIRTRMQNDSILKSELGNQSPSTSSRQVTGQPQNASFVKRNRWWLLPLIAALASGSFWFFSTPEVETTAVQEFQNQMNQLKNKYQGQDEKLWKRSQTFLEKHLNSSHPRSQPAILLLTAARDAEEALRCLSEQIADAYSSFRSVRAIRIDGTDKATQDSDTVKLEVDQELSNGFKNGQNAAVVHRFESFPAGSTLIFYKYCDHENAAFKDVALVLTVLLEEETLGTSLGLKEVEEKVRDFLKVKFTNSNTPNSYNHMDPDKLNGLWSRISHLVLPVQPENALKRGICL
Albumin (Bos taurus), sequence (P02769 whole entry, looked up): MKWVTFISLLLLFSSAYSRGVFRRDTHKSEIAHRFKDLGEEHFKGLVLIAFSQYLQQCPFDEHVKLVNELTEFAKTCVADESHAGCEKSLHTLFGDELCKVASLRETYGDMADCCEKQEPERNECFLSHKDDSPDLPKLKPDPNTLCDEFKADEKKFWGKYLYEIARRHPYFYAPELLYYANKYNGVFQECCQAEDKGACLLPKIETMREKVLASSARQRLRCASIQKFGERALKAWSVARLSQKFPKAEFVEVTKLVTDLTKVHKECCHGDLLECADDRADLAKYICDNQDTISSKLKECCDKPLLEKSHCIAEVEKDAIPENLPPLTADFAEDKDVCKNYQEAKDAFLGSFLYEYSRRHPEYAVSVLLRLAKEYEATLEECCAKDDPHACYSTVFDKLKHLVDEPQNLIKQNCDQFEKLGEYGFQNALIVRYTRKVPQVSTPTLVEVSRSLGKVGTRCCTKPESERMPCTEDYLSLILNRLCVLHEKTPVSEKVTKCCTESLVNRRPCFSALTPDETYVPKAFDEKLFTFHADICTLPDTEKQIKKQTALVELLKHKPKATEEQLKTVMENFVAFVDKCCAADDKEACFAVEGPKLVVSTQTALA
Alpha-bungarotoxin (Bungarus multicinctus), sequence (P60615 whole entry, looked up): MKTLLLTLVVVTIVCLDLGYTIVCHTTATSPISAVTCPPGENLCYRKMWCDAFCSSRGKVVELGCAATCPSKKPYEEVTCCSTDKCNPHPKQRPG

Turning to `C=C(CCCC)/C(=C/C[C@@H](OC(=O)c1ccncc1)c1cccc(OCCO)c1)c1cc(C(=O)OC)ccc1OC`, the composite z-score in [1] was -0.414; in assay [3], 0.725; in assay [4] it was 0.652; in assay [5], -0.732; in assay [6], -0.143; in [7], -0.138. Moreover, the composite z-score in assay [8] is -0.452; in [9], 0.344; in [10], 1.21; in the assay with Albumin (Bos taurus), 0.6; in [12], 0.0893; in assay [13] it was -0.0974. Also, the composite z-score in [14] amounted to 0.57; in [15] it was 2.84; in assay [16], 1.05; in the assay with Sam68 (KHDRBS1), 1.19; in [17], 0.287; in assay [18], 1.11. The z-score in [2] was -2.29. The composite Z-score in assay [11] was -0.259 (inactive).

For `O=C1NC(=O)C2C1C=CC(C(O)C=Cc1ccc([N+](=O)[O-])cc1)N2Nc1ccccn1` (stereo not given), the composite z-score was -0.581 in [1]; 0.909 in [3]; -0.438 in [4]; -0.544 in assay [5]; -0.14 in [6]; 0.265 in [7]. In addition, the composite z-score was -0.142 in assay [8]; 1.45 in assay [9]; 0.224 in assay [10]; -0.0573 with Albumin (Bos taurus); 0.0104 in assay [12]; 0.0337 in [13]. In addition, the composite z-score in assay [14] was 0.863; in assay [15] it was 1.4; in [16], 1.07; with Sam68 (KHDRBS1), -0.257; in [17] it was 1.39; in assay [18], 0.367. Besides, the z-score in assay [2] turned out to be 0.807. Besides, the composite Z-score in assay [11] is 1.28 (inactive).

For the compound `COc1ccc([Si](C)(C)[C@@H]2[C@@H](CCO)O[C@]3(C(=O)N(Cc4ccc(NC(=O)[C@H](C)O)cc4)c4ccccc43)[C@H]2C)cc1`, the composite z-score in assay [1] was 1.39; in assay [3], 0.0969; in assay [4], 0.805; in [5], -0.0051; in assay [6] it was -0.12; in assay [7], -0.0626. For the same compound, the composite z-score in assay [8] was 0.0169; in assay [9], 0.694; in assay [10], 0.94; with Albumin (Bos taurus), 0.762; in assay [12] it was -0.0288; in assay [13], -0.127. For the same compound, the composite z-score was 0.348 in [14]; 1.42 in assay [15]; -0.0561 in assay [16]; 1.32 in the assay on Sam68 (KHDRBS1); -0.0817 in [17]; 1.08 in assay [18]. Moreover, in [2], the z-score was -5.23. Besides, in [11], the composite Z-score is 0.423 (inactive).

`C[C@@H]1CC[C@H]2C(=O)N3[C@@H](CC[C@@H](C)[C@@H]3c3cccc(N4CCOCC4)c3)C(=O)N2[C@H]1c1cccc(Br)c1`: the composite z-score in assay [1] was 0.396; in assay [3], 0.458; in assay [4] it was 0.361; in assay [5] it was -0.0482; in assay [6], -0.0357; in assay [7], -0.138. Further, the composite z-score in assay [8] is 0.0205; in [9] it was 0.868; in [10] it was 1.6; with Albumin (Bos taurus), 0.718; in [12] it was -0.0259; in [13], -0.0956. Further, the composite z-score in assay [14] was 0.459; in [15] it was 0.425; in assay [16] it was 0.336; in the assay with Sam68 (KHDRBS1), 1.16; in assay [17], 0.932; in assay [18] it was 0.92. Besides, the z-score in [2] is -1.97. In [11], the composite Z-score is 0.307 (inactive).

In the case of `COC(=O)[C@@]1(Cc2ccc(OC)cc2)[C@H]2c3cc(C(=O)N(C)C)n(Cc4ccc(C)c(F)c4F)c3C[C@H]2CN1C(=O)c1ccccc1`, the composite z-score is 0.723 in assay [1]; -0.841 in assay [3]; 1.52 in assay [4]; 1.21 in assay [5]; 0.148 in assay [6]; 0.575 in assay [7]. The composite z-score in assay [8] was 1.09; in assay [9], 0.232; in assay [10], 0.644; with Albumin (Bos taurus) it was 0.856; in [12], 0.0159; in assay [13], -0.108. Moreover, the composite z-score in [14] was 0.535; in assay [15], 1.41; in [16], 0.0293; with Sam68 (KHDRBS1), 0.138; in [17] it was -1.22; in assay [18] it was 0.782. The z-score in assay [2] is -1.35. In assay [11], the composite Z-score is 0.0888 (inactive).

The values are drawn from PubChem BioAssay.
